In PubChem BioAssay (EPA / NIEHS):
Active and inactive are the calls of the source. How the source made its calls: active means hit-call score of the fitted dose curve at least 0.9, where 1 is the maximum; inactive means score below 0.9.

How the values were obtained:
[1] = APR_HepG2_NuclearSize_72hr: Apredica 72-hour HepG2 Assay for Nuclear Size (AID 2282925); conditions: high-content imaging, actives raise or lower the signal
Outline: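 Read-out: nuclear diameter from Hoechst 33342 images (ArrayScan, 20x, six fields/well), via cell-cycle image analysis. HepG2 were dosed 0.39–200 uM for 72 hr in 0.5% DMSO. Bidirectional fit relative to DMSO.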

[2] = ATG_CRE_CIS: Attagene CIS-FACTORIAL HepG2 Assay for human cAMP Responsive Element (CRE) binding protein 3 (AID 2282926); conditions: HepG2 CRE cis-reporter, Attagene multiplexed mRNA; actives raise or lower the signal
Outline: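 Readout: fluorescently labelled reporter transcripts resolved by capillary electrophoresis after RT-PCR, taken 24 h post-dosing in transfected HepG2. Endogenous transcription factor activity drives each cis-element reporter; gain or loss of signal fitted relative to DMSO control.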

[3] = ATG_CMV_CIS: Attagene CIS-FACTORIAL HepG2 Assay for human CMV (Internal Marker) (AID 2282928); conditions: HepG2 CMV promoter reporter, transcription factor profiling; actives raise or lower the signal;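 further: endpoint acts as a background internal control marker rather than a target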
Outline: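 Readout: fluorescent reporter cDNA fragments separated by capillary electrophoresis after RT-PCR and HpaI cut. Cells: HepG2 carrying transfected cis-promoter reporter constructs, dosed 24 h. Endpoint serves as background internal-marker control, fit bidirectionally versus DMSO.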

[4] = ATG_DR4_LXR_CIS: Attagene CIS-FACTORIAL HepG2 Assay for human Liver X Receptor (LXR), DR4 submotif (AID 2282929); conditions: HepG2 Attagene DR4 cis-reporter, mRNA transcription; actives raise or lower the signal
Outline: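 Transiently transfected HepG2 liver cells; cis-regulated reporters; 24 h dosing. RT-PCR plus CE read-out of reporter mRNA. DMSO baseline, bidirectional curve fitting.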

[5] = target: Aryl hydrocarbon receptor (Homo sapiens) (UniProt P35869); assay: ATG_Ahr_CIS: Attagene CIS-FACTORIAL HepG2 Assay for human Aryl Hydrocarbon Receptor (Ahr) (AID 2282930); conditions: HepG2 AhR cis-factorial reporter transcription; actives raise or lower the signal
Outline: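 Read-out: reporter mRNA quantified by RT-PCR with fluorescent primer extension and capillary electrophoresis. Human HepG2 liver cells carried transfected cis-promoter reporter units and were exposed to chemical for 24 h; gain or loss fitted relative to DMSO.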

[6] = ATG_AP_1_CIS: Attagene CIS-FACTORIAL HepG2 Assay for human Activator Protein 1 (AP-1) (AID 2282931); conditions: HepG2 Attagene cis-factorial AP-1 reporter mRNA; actives raise or lower the signal
Outline: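 We transfected HepG2 cells transiently with a set of cis-regulated reporter transcription units, dosed them for 24 h, and quantified reporter mRNA via RT-PCR and capillary electrophoresis, scoring gain or loss of signal relative to DMSO.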

[7] = ATG_AP_2_CIS: Attagene CIS-FACTORIAL HepG2 Assay for human Activator Protein 2 (AP-2) (AID 2282932); conditions: HepG2 AP-2 cis-reporter, Attagene transcription factor profiling; actives raise or lower the signal
Outline: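 Read-out: fluorescent reporter mRNA via RT-PCR and capillary electrophoresis, 24 h post-dose in transiently transfected HepG2. Endogenous factors drive cis-promoter reporters; gain or loss of signal fitted bidirectionally against DMSO.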

[8] = ATG_BRE_CIS: Attagene CIS-FACTORIAL HepG2 Assay for human Bone Morphogenetic Protein (BMP) Response Element (BRE) (AID 2282933); conditions: HepG2 BMP response element reporter, Attagene transcription factor profiling; actives raise or lower the signal
Outline: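 A HepG2 multiplex reporter system measured inducible reporter mRNA 24 h post-dosing. Detection: RT-PCR, 6-FAM primer extension, HpaI digestion, capillary electrophoresis. Activity fitted bidirectionally relative to DMSO.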

[9] = target: Retinoic acid receptor alpha (Homo sapiens) (UniProt P10276); assay: ATG_DR5_RAR_CIS: Attagene CIS-FACTORIAL HepG2 Assay for human Retinoic Acid Receptor Alpha (RARE), DR5 submotif (AID 2282934); conditions: HepG2 Attagene cis-factorial RARE DR5 reporter, mRNA; actives raise or lower the signal;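 on AC50: reporter responds to endogenous RAR alpha beta and gamma in HepG2 not RARA alone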
Outline: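 Read-out: DR5-driven reporter transcript measured by RT-PCR, 6-FAM primer extension, HpaI digest and capillary electrophoresis. Human HepG2 liver cells carry transiently transfected cis-element reporter constructs; dosing lasts 24 h. Gain or loss of signal fitted against DMSO baseline.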

Measured: AC50

Sequence of Aryl hydrocarbon receptor (Homo sapiens) (P35869 whole entry, looked up): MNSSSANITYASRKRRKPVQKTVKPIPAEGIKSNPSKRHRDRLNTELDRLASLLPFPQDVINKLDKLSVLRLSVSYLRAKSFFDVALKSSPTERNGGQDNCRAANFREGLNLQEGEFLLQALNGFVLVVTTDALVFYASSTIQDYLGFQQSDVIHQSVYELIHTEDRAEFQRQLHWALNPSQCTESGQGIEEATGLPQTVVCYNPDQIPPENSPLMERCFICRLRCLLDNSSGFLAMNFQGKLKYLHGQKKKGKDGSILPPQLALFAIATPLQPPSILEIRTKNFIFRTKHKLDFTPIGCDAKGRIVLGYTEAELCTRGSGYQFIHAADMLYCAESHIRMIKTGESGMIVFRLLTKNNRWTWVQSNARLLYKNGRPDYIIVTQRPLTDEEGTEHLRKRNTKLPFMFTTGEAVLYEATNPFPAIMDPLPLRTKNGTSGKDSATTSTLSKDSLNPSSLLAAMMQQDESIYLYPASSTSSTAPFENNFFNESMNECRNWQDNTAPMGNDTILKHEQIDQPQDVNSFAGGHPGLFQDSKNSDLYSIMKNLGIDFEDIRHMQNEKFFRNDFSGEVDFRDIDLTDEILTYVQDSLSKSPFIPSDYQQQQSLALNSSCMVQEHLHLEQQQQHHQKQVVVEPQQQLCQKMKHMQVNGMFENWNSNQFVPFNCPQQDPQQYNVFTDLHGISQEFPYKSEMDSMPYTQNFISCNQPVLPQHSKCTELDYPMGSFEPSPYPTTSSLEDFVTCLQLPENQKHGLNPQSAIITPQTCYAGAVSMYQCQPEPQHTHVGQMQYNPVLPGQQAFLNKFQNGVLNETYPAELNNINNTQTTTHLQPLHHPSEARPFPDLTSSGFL
Sequence of Retinoic acid receptor alpha (Homo sapiens) (P10276 whole entry, looked up): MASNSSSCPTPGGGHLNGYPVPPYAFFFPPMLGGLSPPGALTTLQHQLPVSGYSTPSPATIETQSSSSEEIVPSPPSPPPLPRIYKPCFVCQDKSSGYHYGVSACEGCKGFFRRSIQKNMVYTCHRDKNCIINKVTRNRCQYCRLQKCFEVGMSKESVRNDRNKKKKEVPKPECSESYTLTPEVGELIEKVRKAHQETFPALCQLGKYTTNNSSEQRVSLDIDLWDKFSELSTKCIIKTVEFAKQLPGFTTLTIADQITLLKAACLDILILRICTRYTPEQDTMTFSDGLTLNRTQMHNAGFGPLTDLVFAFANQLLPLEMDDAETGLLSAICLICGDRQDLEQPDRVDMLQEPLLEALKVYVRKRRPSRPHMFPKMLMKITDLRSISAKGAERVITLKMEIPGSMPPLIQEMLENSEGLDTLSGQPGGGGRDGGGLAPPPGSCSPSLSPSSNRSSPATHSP

CN=C=S
active: [2] 13.7 µM | [6] 13.5 µM | [8] 16.5 µM
inactive: all other assays above

COC(=O)NC(=S)Nc1ccccc1NC(=S)NC(=O)OC
active: [2] 29 µM | [5] 73.9 µM | [8] 26.3 µM
not listed: [9]
inactive: all other assays above

CN/C(=N\[N+](=O)[O-])NCc1cnc(Cl)s1
not listed: [6]
inactive: all other assays above

OC(c1ccc(Cl)cc1)(c1ccc(Cl)cc1)C(Cl)(Cl)Cl
not listed: [5] | [6] | [8]
inactive: all other assays above

CC1(C)C(C(=O)OC(C#N)c2cccc(Oc3ccccc3)c2)C1(C)C (centres undefined)
active: [4] 14.3 µM | [9] 3.62 µM
not listed: [6]
inactive: all other assays above

COCC(=O)N(c1c(C)cccc1C)C(C)C(=O)OC (centres undefined)
active: [5] 81.7 µM | [8] 50 µM
inactive: all other assays above

CCN(CC)c1nc(C)cc(OP(=S)(OC)OC)n1
active: [2] 21.9 µM | [4] 50 µM | [5] 30.7 µM
inactive: all other assays above

COCc1cnc(C2=NC(C)(C(C)C)C(=O)N2)c(C(=O)O)c1 (centres undefined)
inactive: all assays above

COP(=S)(OC)SCn1nnc2ccccc2c1=O
active: [2] 18.8 µM
not listed: [6] | [8]
inactive: all other assays above

CC(C)C1(C)N=C(c2ncccc2C(=O)O)NC1=O (centres undefined)
not listed: [6] | [9]
inactive: all other assays above

CCCCC(O)(Cn1cncn1)c1ccc(Cl)cc1Cl (centres undefined)
active: [3] 19.5 µM
inactive: [1] | [2] | [4] | [5] | [7]

O=c1n(Cl)c(=O)n(Cl)c(=O)n1Cl
active: [5] 19.6 µM
not listed: [8]
inactive: all other assays above

CC(C)(C)C(=O)C(Oc1ccc(Cl)cc1)n1cncn1 (centres undefined)
active: [2] 41.9 µM | [5] 34.7 µM | [6] 74.2 µM | [8] 50 µM | [9] 12.8 µM
inactive: [1] | [3] | [4] | [7]

CCOc1cc(C(C)(C)C)ccc1C1COC(c2c(F)cccc2F)=N1 (centres undefined)
active: [2] 4.09 µM | [4] 13.2 µM | [9] 4.26 µM
not listed: [8]
inactive: all other assays above

CC(C)N1C(=O)c2ccccc2NS1(=O)=O
active: [4] 62 µM
not listed: [6] | [8]
inactive: all other assays above

CCCC(=NOCC)C1=C(O)CC(CC(C)SCC)CC1=O (centres undefined)
not listed: [8]
inactive: all other assays above

CC(C)=CC1C(C(=O)OCc2coc(Cc3ccccc3)c2)C1(C)C (centres undefined)
inactive: [1] | [3] | [5] | [7]
active: [2] 13.2 µM | [4] 73.6 µM | [6] 14.3 µM | [8] 15.5 µM | [9] 8.01 µM

Nc1c(Cl)c(Cl)nc(C(=O)O)c1Cl
active: [5] 31.3 µM
not listed: [6] | [9]
inactive: all other assays above

CS(=O)(=O)c1cc(C(F)(F)F)ccc1C(=O)c1cnoc1C1CC1
not listed: [6]
inactive: all other assays above

COc1cc(Cl)c(OC)cc1Cl
not listed: [6] | [8]
inactive: all other assays above

CC1(C)C(C=C(Cl)Cl)C1C(=O)OC(C#N)c1cccc(Oc2ccccc2)c1 (centres undefined)
active: [4] 30.3 µM
not listed: [6]
inactive: all other assays above

Cc1cc(C)nc(Nc2ccccc2)n1
active: [2] 7.42 µM | [6] 30.4 µM | [8] 27 µM
inactive: all other assays above

Nc1cnn(-c2ccccc2)c(=O)c1Cl
inactive: [1] | [2] | [3] | [4] | [7]
active: [5] 50 µM

CSC(=O)c1c(C(F)F)nc(C(F)(F)F)c(C(=O)SC)c1CC(C)C
active: [4] 4.51 µM | [5] 81.5 µM | [9] 1.28 µM
not listed: [6]
inactive: all other assays above

CS(=O)(=O)c1ccc(C(=O)C2C(=O)CCCC2=O)c([N+](=O)[O-])c1
not listed: [6] | [8] | [9]
inactive: all other assays above
